Structures are written as SMILES. Values without a mark were called inactive. Results filed as inconclusive are left out. A call without a number means that no potency is given here. The source made the active and inactive calls. Unless noted, the call rests on the fitted dose curve; in most records, active means well fitted curve in the direction sought with a large enough effect; inconclusive means small, poorly fitted or top-dose-only effect, or another doubt; inactive means no such curve, though single readings can be large; an effect the other way counts as inactive or inconclusive.

Sequence of Thyrotropin receptor (Homo sapiens) (P16473 whole entry, looked up): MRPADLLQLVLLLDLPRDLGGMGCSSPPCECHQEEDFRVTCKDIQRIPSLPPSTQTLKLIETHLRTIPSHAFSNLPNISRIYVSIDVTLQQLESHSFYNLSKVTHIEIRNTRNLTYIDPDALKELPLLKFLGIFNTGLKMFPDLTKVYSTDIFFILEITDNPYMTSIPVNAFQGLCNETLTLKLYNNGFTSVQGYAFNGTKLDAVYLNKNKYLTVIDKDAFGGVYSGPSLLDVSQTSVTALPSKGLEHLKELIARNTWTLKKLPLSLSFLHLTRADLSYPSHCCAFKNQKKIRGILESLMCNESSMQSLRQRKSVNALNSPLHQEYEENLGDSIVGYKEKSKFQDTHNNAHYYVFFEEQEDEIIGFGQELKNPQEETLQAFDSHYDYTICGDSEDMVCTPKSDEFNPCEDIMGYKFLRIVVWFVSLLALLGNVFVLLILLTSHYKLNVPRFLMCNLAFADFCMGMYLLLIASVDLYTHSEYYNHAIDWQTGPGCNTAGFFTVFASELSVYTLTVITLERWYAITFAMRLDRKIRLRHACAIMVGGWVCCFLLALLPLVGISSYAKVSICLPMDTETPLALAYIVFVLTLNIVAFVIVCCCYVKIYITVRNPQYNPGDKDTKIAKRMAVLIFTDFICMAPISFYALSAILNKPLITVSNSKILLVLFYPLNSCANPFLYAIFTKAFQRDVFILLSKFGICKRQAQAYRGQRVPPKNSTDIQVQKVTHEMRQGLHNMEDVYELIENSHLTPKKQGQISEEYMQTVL
Sequence of ATP-dependent 6-phosphofructokinase (Trypanosoma brucei brucei) (O15648 whole entry, looked up): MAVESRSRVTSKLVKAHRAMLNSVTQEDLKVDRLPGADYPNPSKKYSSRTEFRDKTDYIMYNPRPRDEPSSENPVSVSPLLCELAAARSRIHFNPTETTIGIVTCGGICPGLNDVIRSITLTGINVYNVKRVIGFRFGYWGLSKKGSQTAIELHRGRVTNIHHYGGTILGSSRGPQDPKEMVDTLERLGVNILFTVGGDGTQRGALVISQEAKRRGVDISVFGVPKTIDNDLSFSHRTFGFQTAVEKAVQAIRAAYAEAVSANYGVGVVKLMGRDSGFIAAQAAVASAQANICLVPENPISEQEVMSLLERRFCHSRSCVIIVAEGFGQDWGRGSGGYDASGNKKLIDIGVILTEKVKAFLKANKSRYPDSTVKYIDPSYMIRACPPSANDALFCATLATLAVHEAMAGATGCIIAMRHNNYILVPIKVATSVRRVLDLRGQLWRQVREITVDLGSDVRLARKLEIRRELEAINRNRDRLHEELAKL
Sequence of Thyrotropin-releasing hormone receptor (Homo sapiens) (P34981 whole entry, looked up): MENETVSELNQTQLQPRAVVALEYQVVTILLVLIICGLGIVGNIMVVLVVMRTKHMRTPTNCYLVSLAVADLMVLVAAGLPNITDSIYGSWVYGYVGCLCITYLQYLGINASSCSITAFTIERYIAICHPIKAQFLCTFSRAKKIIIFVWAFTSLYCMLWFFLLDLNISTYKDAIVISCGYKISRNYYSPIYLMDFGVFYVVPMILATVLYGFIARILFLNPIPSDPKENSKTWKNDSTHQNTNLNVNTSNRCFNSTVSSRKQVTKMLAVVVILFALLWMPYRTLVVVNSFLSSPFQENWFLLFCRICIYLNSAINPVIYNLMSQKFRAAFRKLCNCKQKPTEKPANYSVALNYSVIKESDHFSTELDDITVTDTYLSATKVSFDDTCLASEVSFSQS
Sequence of Transient receptor potential cation channel subfamily V member 1 (Homo sapiens) (Q8NER1 whole entry, looked up): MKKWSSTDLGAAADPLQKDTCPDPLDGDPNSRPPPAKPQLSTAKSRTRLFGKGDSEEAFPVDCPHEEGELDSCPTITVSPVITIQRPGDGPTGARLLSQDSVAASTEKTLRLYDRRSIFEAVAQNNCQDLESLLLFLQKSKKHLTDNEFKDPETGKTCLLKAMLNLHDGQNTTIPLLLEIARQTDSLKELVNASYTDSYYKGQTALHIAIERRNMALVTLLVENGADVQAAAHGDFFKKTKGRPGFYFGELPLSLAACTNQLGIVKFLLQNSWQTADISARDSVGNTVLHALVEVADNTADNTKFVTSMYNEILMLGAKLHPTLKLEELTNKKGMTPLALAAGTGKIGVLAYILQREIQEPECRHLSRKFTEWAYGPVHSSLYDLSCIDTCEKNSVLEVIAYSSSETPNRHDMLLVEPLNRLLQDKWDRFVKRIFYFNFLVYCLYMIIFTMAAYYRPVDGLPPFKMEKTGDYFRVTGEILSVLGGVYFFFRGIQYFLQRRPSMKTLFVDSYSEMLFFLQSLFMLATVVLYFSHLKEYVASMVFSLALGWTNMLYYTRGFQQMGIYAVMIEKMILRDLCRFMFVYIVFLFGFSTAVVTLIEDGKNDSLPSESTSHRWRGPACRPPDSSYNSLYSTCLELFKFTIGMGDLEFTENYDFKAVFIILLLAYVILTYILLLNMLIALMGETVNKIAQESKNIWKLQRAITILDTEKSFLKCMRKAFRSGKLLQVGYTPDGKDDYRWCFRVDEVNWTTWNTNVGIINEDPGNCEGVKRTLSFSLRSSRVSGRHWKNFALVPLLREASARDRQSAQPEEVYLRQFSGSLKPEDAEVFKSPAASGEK

The first experiment deals with Transient receptor potential cation channel subfamily V member 1 (Homo sapiens) (UniProt Q8NER1). Nature of the experiment: HTS Assay for Compounds that Act as Enhancers of the Vanilloid Receptor 1 (AID 488979). The settings on record: TRPV1-expressing cells, enhancer of channel activity, stimulated with capsaicin at EC20; series mostly up to 41.7 µM. From the text:
The transient receptor potential ion channel, family V, number 1, (TRPV1) is one of the most important molecular transducers of painful stimuli and a potential target for analgesic drug development. Although recent clinical trials with orthosteric antagonists have not produced a successful drug because of a hyperthermia side effect and their tendency to block thermal noxious pain, this ion channel is undeniably well placed in the pain pathway, and the idea of blocking pain signals before they enter the CNS is an excellent concept and of proven efficacy when TRPV1 agonists are used. We propose a new approach involving allosteric modulation to impose an activity-dependent constraint within the context of inflammation and tissue damage that would alter the responsiveness of the channel in a way that an orthosteric vanilloid antagonist cannot achieve. We believe that the allosteric modulator approach has not been explored for this target.
The main goal of this proposal is to identify additional, new, potent allosteric modulators of TRPV1 that can be used to investigate TRPV1 function. Our recent report provides evidence of proof of concept, but the compounds are just at the edge of utility in terms of potency. […] The question of whether they can be used as analgesic agents is complex, but if suitable compounds are identified then testing for analgesic properties will be conducted.
Upon TRPV1 activation in TRPV1 cells, the channel opens and extracellular cations flow through the channel into the cytosol. A calcium binding dye (Fluo-8) becomes fluorescent when bound to calcium. This dye is pre-loaded into cells and is used as a marker for calcium influx.
The amount of accumulated calcium is precisely quantified using the FDSS kinetic reader and the calcium dye.
For the HTS assay, freshly prepared cells are plated at a density of 2000/well in 3 ul medium in 1536-well plates and cultured overnight at 35.5C. Cells will be loaded with 1 ul of the homogeneous calcium dye (ABD Bioquest) at room temperature for 40 to 90 minutes. Plates will be loaded into the FDSS kinetic reader and a 1 sec / cycle for 10 second baseline signal will be measured. Compound library will then be added with a pintool at 23 nl and measured kinetically for 3 minutes. This portion of the read is considered the agonist portion of the screen. Following the 3 minutes of incubation, an on board pipettor will deliver 1 ul of capsaicin for a final concentration equal to the EC20. Signal will be measured kinetically for an additional 2 minutes. This portion of the read is considered the allosteric enhancer portion of the screen.
The FDSS reader has a standard filter set capable of measuring calcium bound Fluo-8 (ex=480 and em=520 nm).
For `Cc1cc(C)c(NC(=O)C[C@H](CC(=O)O)c2cccc3ccccc23)c(C(=O)N2CCC3(CCCC3)CC2)c1`, the result was inactive.

Take `O=c1[nH]c(=O)n([C@H]2C[C@H](O)[C@@H](CO)O2)cc1/C=C/Br`: the outcome was inactive.

Regarding `O=C(NCCNCC(O)COc1ccc(O)cc1)N1CCOCC1` (stereo not given), the outcome was inactive.

As to `C[C@@](Cc1ccc(O)c(O)c1)(NN)C(=O)O`, the outcome was inactive.

Consider `Oc1ccc(/C=C/c2cc(O)cc(O)c2)cc1`, for which the result was inactive.

The next experiment concerns the target Thyrotropin receptor (Homo sapiens) (UniProt P16473). Description: qHTS Assay for Antagonists of the Thyroid Stimulating Hormone Receptor (AID 488980). Particulars: TSHR-expressing cells, cAMP antagonist read-out; series mostly up to 57.5 µM. In outline: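 Readout is cAMP by HTRF competition between cellular cAMP and cAMP-d2 for a cryptate-labelled antibody. Antagonism was assessed in TSHR-transfected HEK293 cells stimulated with 4 nM TSH (EC80, final) in the presence of RO 20-1724.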
(Quantitative high-throughput screening tests each substance at several concentrations.)
Take `Cc1cc(C)c(NC(=O)C[C@H](CC(=O)O)c2cccc3ccccc23)c(C(=O)N2CCC3(CCCC3)CC2)c1`: the outcome was inactive.

For the compound `O=c1[nH]c(=O)n([C@H]2C[C@H](O)[C@@H](CO)O2)cc1/C=C/Br`, the outcome was inactive.

As to `O=C(NCCNCC(O)COc1ccc(O)cc1)N1CCOCC1` (stereo not given), the outcome was inactive.

On to `C[C@@](Cc1ccc(O)c(O)c1)(NN)C(=O)O`, for which the result was inactive.

For the compound `Oc1ccc(/C=C/c2cc(O)cc(O)c2)cc1`, the result was inactive.

The next experiment has as its target ATP-dependent 6-phosphofructokinase (Trypanosoma brucei brucei) (UniProt O15648). Description: qHTS Assay to Find Inhibitors of T. brucei phosphofructokinase: hit validation (AID 492961).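 Further: luminescence reports ADP formed as PFK phosphorylates fructose-6-phosphate with ATP.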 The settings on record: T. brucei PFK, ADP-Glo luminescence; series mostly up to 51.4 µM. Summed up:
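Inhibition of parasite PFK is measured as reduced ADP formation, quantified via luciferase after ATP depletion. Assay used 0.1 mM ATP, 0.5 mM F6P, 1.25 nM enzyme, 45 min incubation.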
Take `Cc1cc(C)c(NC(=O)C[C@H](CC(=O)O)c2cccc3ccccc23)c(C(=O)N2CCC3(CCCC3)CC2)c1`: the Potency result is “inactive”.

Take `CCCCO`: the Potency entry was “inactive”.

On to `CCCc1ccc(C(=O)O)cc1`, for which the Potency entry is “inactive”.

With `O=c1[nH]c(=O)n([C@H]2C[C@H](O)[C@@H](CO)O2)cc1/C=C/Br`, the Potency entry is “inactive”.

In the case of `CC(=O)Nc1ccc(NC(=S)NC(=O)c2ccc(C(C)(C)C)cc2)cc1`, the Potency entry is “inactive”.

As to `CCOC(=O)[C@@H](N)CS`, the Potency result was “inactive”.

Turning to `O=C(O)[C@H]1CN(C/C=C/P(=O)(O)O)CCN1`, the Potency entry is “inactive”.

For `O=C(O)Cc1nn(Cc2ccc(Br)cc2F)c(=O)c2ccccc12`, the Potency result was “inactive”.

Turning to `C/C=C/C=C/C(=O)O`, the Potency result is “inactive”.

Regarding `CC(/C=C/C=C(\C)C(=O)O[C@@H]1O[C@H](CO[C@@H]2O[C@H](CO)[C@@H](O)[C@H](O)[C@H]2O)[C@@H](O)[C@H](O)[C@H]1O)=C\C=C\C=C(C)\C=C\C=C(/C)C(=O)O[C@@H]1O[C@H](CO[C@@H]2O[C@H](CO)[C@@H](O)[C@H](O)[C@H]2O)[C@@H](O)[C@H](O)[C@H]1O`, the Potency result is “inactive”.

`CCN(CC)CCCC(C)Nc1cc(/C=C/c2ccccc2Cl)nc2cc(Cl)ccc12` (stereo not given): the Potency result is “inactive”.

With `CCCCCCCCCCCCCCCCCC[N+](C)(C)CCC[Si](OC)(OC)OC`, the Potency entry is “inactive”.

As to `COc1cc2c(cc1OC)[C@@H](Cc1cc(OC)c(OC)c(OC)c1)[N+](C)(CCCOC(=O)CC/C=C/CCC(=O)OCCC[N+]1(C)CCc3cc(OC)c(OC)cc3[C@H]1Cc1cc(OC)c(OC)c(OC)c1)CC2` (stereo not given in full), the Potency result is “inactive”.

Consider `CC1(O)CCC(C(C)(C)O)CC1` (stereo not given), for which the Potency result is “inactive”.

In the case of `CO[C@H]1C[C@@H]2CC[C@@H](C)[C@@](O)(O2)C(=O)C(=O)N2CCCC[C@H]2C(=O)O[C@H]([C@H](C)C[C@@H]2CC[C@@H](OC(=O)C(C)(CO)CO)[C@H](OC)C2)CC(=O)[C@H](C)/C=C(\C)[C@@H](O)[C@@H](OC)C(=O)[C@H](C)C[C@H](C)/C=C/C=C/C=C/1C`, the Potency result was “inactive”.

As to `CC(C)CCCC(C)NC(C)C` (stereo not given), the Potency result was “inactive”.

As to `O=C(CCCCCCCCCCCCC1CCCC1)Nc1ccc(S(=O)(=O)c2ccc(NC(=O)CCCCCCCCCCCCC3CCCC3)cc2)cc1`, the Potency result is “inactive”.

Regarding `CCCCCCCCCCCCCC(=O)OCC(COP(=O)([O-])OCC[N+](C)(C)C)OC(=O)CCCCCCCCCCCCC` (stereo not given), the Potency entry is “inactive”.

With `CCCCCCCCCCCC(=O)OCC(O)CO` (stereo not given), the Potency entry is “inactive”.

Consider `CC(C)(COP(=O)(O)OP(=O)(O)OC[C@H]1O[C@@H](n2cnc3c(N)ncnc32)[C@H](O)[C@@H]1OP(=O)(O)O)C(O)C(=O)NCCC(=O)NCCS` (stereo not given in full), for which the Potency entry was “inactive”.

Take `CC(C)(C)c1ccc2c(S(=O)(=O)O)c(C(C)(C)C)ccc2c1`: the Potency result is “inactive”.

Regarding `CCCCC[C@H](O)/C=C/[C@H]1[C@H](O)CC(=O)[C@@H]1C/C=C\CCCC(=O)O`, the Potency entry was “inactive”.

Regarding `Nc1nc(=O)n([C@@H]2CS[C@H](CO)O2)cc1F`, the Potency entry is “inactive”.

For `NCCN`, the Potency entry is “inactive”.

For `O=[N+]([O-])c1c(Cl)cccc1-c1c[nH]cc1Cl`, the Potency result is “inactive”.

`CCN(CC)C(=O)c1cccnc1`: the Potency entry was “inactive”.

On to `O=C(O)c1cc(N=Nc2ccc(O)c(C(=O)O)c2)ccc1O`, for which the Potency result was “inactive”.

Regarding `CN(C)C=Nc1c(I)cc(I)c(CCC(=O)O)c1I`, the Potency entry is “inactive”.

As for `COc1ccc2c(c1)OC(C)(C)C(c1ccccc1)C2c1ccc(OCCN2CCCC2)cc1` (stereo not given), the Potency result is “inactive”.

On to `CN1CCC(OC(=O)C(Oc2ccc(Cl)cc2)Oc2ccc(Cl)cc2)CC1`, for which the Potency entry is “inactive”.

The next experiment addresses Thyrotropin-releasing hormone receptor (Homo sapiens) (UniProt P34981). Nature of the experiment: qHTS for Small Molecule Agonists and Allosteric Enhancers of Human TRH Receptor: Validation Screen for Agonists (AID 493127;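 active means calcium activation more than 3 SD above the typical response in the agonist read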;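 further: intracellular calcium rise by fluo-8 fluorescence before TRH EC20 addition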). Particulars: TRH receptor agonist cell assay; at 2 µM; active compounds read high. In outline:
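Compound-evoked intracellular calcium release in fluo-8-loaded TRHR cells, read kinetically on FDSS (Ex 480/Em 530, 1 s/cycle) after 23 nL pintool transfer. Agonist phase preceded 10 nM TRH EC20 addition.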
As to `Cc1cc(C)c(NC(=O)C[C@H](CC(=O)O)c2cccc3ccccc23)c(C(=O)N2CCC3(CCCC3)CC2)c1`, the activation was 0.125%.

Consider `O=c1[nH]c(=O)n([C@H]2C[C@H](O)[C@@H](CO)O2)cc1/C=C/Br`, for which the activation is 0.938%.

Take `O=C(NCCNCC(O)COc1ccc(O)cc1)N1CCOCC1` (stereo not given): the activation was 1%.

Regarding `C[C@@](Cc1ccc(O)c(O)c1)(NN)C(=O)O`, the activation is 0.562%.

Regarding `Oc1ccc(/C=C/c2cc(O)cc(O)c2)cc1`, the activation was 0.812%.
